STAT3 SMM: binds human STAT3 on microarray; P40763; Small molecule microarray, His-STAT3 binding, anti-His fluorescence; calls only; actives 0.2% (n = 17,000);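 active means compounds whose four printed spots each show fluorescence over background unusually high for their array block, chance value under 7%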
Myc binder: binds human c-Myc on microarray. P01106. small molecule microarray, His-c-Myc binding, anti-His fluorescence. calls only. actives 1.5% (n = 17,000);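 active means spot fluorescence over background with P-value below 7% in all four replicate spots, showing protein binding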;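 further: score is binary with 100 for all four spots passing and 0 otherwise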
mut p53 react: mutant p53 pathway reactivation; SW480 PUMA-promoter luciferase; activation, % at 9.98 µM; actives 1.5% (n = 28,000); in the data active means activation above about 52%
mut p53 SMM: binds human mutant p53 on microarray; small molecule microarray binding, anti-GST fluorescence; calls only; actives 0.4% (n = 17,000); AID 624136;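 active means compounds whose four printed spots each glow above background more than chance allows, each with a p-value under 7%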
NFkB binder: binds human NF-kappa-B p105 on microarray; actives 1.3% (n = 17,000); AID 624139; calls only; Small molecule microarray, anti-His fluorescence binding;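 active means spot fluorescence over background significantly raised, with a chance value under 7% in all four replicate spots of the compound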;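 further: probe protein is his-tagged human p50 processed subunit at 1 µg/ml; raw spot fluorescence signals with no normalization applied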
* = called active by the depositor; i = inactive; · = no result shown; + = active, no number. Only some compounds are listed: those with a hit (about 2.8% of all), similar ones and a draw of the others.

SMILES | STAT3 SMM | Myc binder | mut p53 react | mut p53 SMM | NFkB binder
Cc1ccc2c(c1)-c1cc(C)nn1C(c1cccnc1)N2 (centres undefined) | · | · | 33.5 | · | ·
COC1=CC(=O)OC(/C=C/c2ccccc2)C1 (centres undefined) | i | i | 89.6* | i | i
COc1ccc(CN2CCN(CCO)CC2)c(OC)c1C | i | i | 13.9 | i | i
CCOC(=O)[C@@H]1[C@@H]2NC(=O)N(C)[C@@]1(COCc1ccc(OC)cc1)Oc1ccccc12 | i | i | · | i | i
CC(CO)NC(=O)C1C=C2c3cccc4[nH]cc(c34)CC2N(C)C1 (centres undefined) | i | + | 11.7 | i | i
Cc1cc(SCc2sc(-c3ccc(C(F)(F)F)c(F)c3)nc2C)ccc1OCC(=O)O | i | + | -0.3 | i | i

Source: PubChem (Broad Institute)
